± gives the standard deviation of the averaged measurements. In all, about 25,000 sequences were measured (“ln(normalized median fluorescence intensity)”: median about 7.9, highest 2% from about 11 on). The sample as a whole holds a higher share of the highest values than the screen did.
test system: PfAP2-I AP2 domain 3 (GST-tagged); assay: gcPBM binding intensity (ln(normalized median fluorescence intensity)); higher = stronger DNA binding
Method in brief: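 In this array assay, P. falciparum DNA-binding domains with a GST tag, expressed in E. coli, were applied for 1 h to primer-extended double-stranded 36-bp intergenic genomic probes and negative controls on an Agilent 4 × 180k array. Bound protein was visualised with Alexa488 anti-GST antibody at 488 nm. Binding intensity is the highest Masliner-normalised natural-log median intensity across replicate spots of either probe orientation.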

Sequence	gcPBM binding intensity (ln)
ATTTTATTTTATTAAGTGCAAAAAAAAAAAAAGAAA	10.2 ± 0.32
TATAAATATCTGAATTGTACAGGTGAAAAAAAAAAT [XGTACX_site1867]	8.04 ± 0.62
AACTTTTTTATATGCACACATAAACAAGGATATATA [CACACA_site2874]	10.1 ± 0.49
AAATATAATATATGCACACATACATACATATATATA [CACACA_site104]	9.41 ± 0.3
TAAATTAATAAACAAGTGCATATATATATATATATA	10 ± 0.49
TTTGAAATATTAAATGCATGTTAAAACATAAAAATG [TGCATGCA_site680]	7.91 ± 0.73
TGCAGTCTGGAGAAAAGTACATAGTATCTGGTAGCT [XGTACX_site2547]	7.87 ± 0.66
TGCAATTTAATATGAGTGCATATATTGAGAAAATAC	10.04 ± 0.035
TAAAAATAAAGAAAATGTACATAAATAAAAATAAAG [XGTACX_site2279]	8.14 ± 0.69
TATGATGATGAATAACGTACAAAAAAATTAATCACC [XGTACX_site6794]	8.16 ± 0.49
TACAATCTAAAATACACACGCACACCGAAAAAAAAA [CACACA_site3520]	8.13 ± 0.37
TATCAATATTAAAAAGTGCAAAATAAAATATAAAAT [GTGCAC_site9486]	10.7 ± 0.23
ATGGTGCAACATTATGCACACCGTTAAATAACTAAT [CACACA_site9280]	11.5 ± 0.7
ATTGCCATTGTTAATGCATGTAACAATTCAGCTCAT [TGCATGCA_site56]	8 ± 0.83
TTTCAAAAAAATAGCTATATTTATATTAATGCACGA [TGCATGCA_negctrl_site63]	11.9 ± 0.45
AAAAAAAAAAGACACACACACACATACACATACATA [CACACA_site7362]	7.96 ± 0.29
AAAATAATAATAGGCACACATATATATATATATATA [CACACA_site2058]	9.36 ± 0.32
GTGCATAAATCATACACACACACATATATAAATATA [CACACA_site7188]	10.5 ± 0.65
ATATAATATAACAATACGCACACGTATACAAAAAAA [CACACA_site3151]	8.36 ± 0.41
ACGGAAAAAGAAAAGGTGCATATGGACACAATATAT	10.85 ± 0.099
TTAATTAATTTTTCAGTGCAAATAAAAAATATTTAA	10.4 ± 0.64
GGGATATTTTAAAGGGTGCATATTATTAAAATAATG	10.7 ± 0.51
TTAACATACACTCTAGTGCATATATATAACAAAATA [GTGCAC_site9724]	10 ± 0.17
CTATTTAAAATATGAACACACATTATTTGTTTTAGA [CACACA_site2713]	7.42 ± 0.43

Sequence	gcPBM binding intensity (ln)
CATGAATATTTTAATGTGCACATTTATCATTATATG	9.5 ± 0.21
TTGTGTGAGCAAGTAGTGCATAATATAAATAAAAAA [GTGCAC_site9802]	11.2 ± 0.54
TTATGTTCTTTAAAACCACACACCCCCCAACCCCCC [CACACA_site8742]	10.9 ± 0.44
ACAAAGTAAAATAATGCATGTAGGTATACATAATTA [TGCATGCA_site607]	7.71 ± 0.81
TTATTATAATCATTAGTGCATATATTATTTTTATAT	9.795 ± 0.049
TATATGAACTTATATACACACCATTTTTGTAAATCT [CACACA_site4547]	7.62 ± 0.54
TAAAATATTTCAAAGGTGCAATGATAATTTAAGACG [GTGCAC_site9609]	10.6 ± 0.54
TATTAATGATAAGAATATTTTATATGATACATGCAT [CACACA_negctrl_site923]	7.46 ± 0.68
TAAATATATATCATCACACACACATACATAAATATA [CACACA_site183]	7.72 ± 0.47
ATAATGAACAAAGTAGTGCACTTTCCTTATCTTTTC	11.4 ± 0.26
ATAAAAATGGATGAATATAAAAAAAAAAAAATATAT [CACACA_negctrl_site182]	7.74 ± 0.59
ATATATATTTTTAATTGTACAGAATTAAAAATATTG [XGTACX_site1967]	7.64 ± 0.45
AGTTATAAACATATGTGTACTTATAAAAACATATAG [XGTACX_site3268]	7.87 ± 0.47
AAAATTTAATATAATGCACACATAAAAAAAAAAAAT [CACACA_site8425]	11.1 ± 1
TAATAATTTATAATAGTGCATTTGATTTTAAAAATA	9.81 ± 0.51
TAATATAATCTGAGTGCACACAAATAAATAAACATA [CACACA_site8032]	10.5 ± 0.14
TACAACAATTTTTGCACACACCAAAACATAAAATAA [CACACA_site4964]	9.15 ± 0.22
AAAAAAAAAAAAAAAACACACATAAATAGCTCAAAT [CACACA_site3973]	8.78 ± 0.49
ATTAATTTTATATATGCACACAAAATATGTTCATAT [CACACA_site9350]	9.13 ± 0.099
ATATATTATGGGTGTGCACACAATATTTATATGTTC [CACACA_site2270]	9.59 ± 0.23
AAGAAAATATAACAAAGTAAAAACATATTATATATA [TGCATGCA_negctrl_site248]	7.34 ± 0.34
ATTGATTATTTTCTAGTGCATAAAATAATTTTTTTT	10.5 ± 0.51
TATTTATAAATGAACACACACGCAATTTGAATCGAA [CACACA_site3371]	8.04 ± 0.46
GTTAATCACCATGTGGTGCATATAAGGGCATATTAT [GTGCAC_site9748]	11 ± 0.55

Sequence	gcPBM binding intensity (ln)
TTATTTTTGTTTTGAAGTACAAAAAAATATATTCTT [XGTACX_site6416]	7.63 ± 0.34
TATATGTTTTATAGTACACACATAAATGGACATACT [CACACA_site2191]	7.83 ± 0.33
CATATTATATTCTGCTTACACACATATATATATATA [CACACA_site3059]	9.36 ± 0.29
ATGTATATTTTTATGTGTACGTAATAAAACATAATA [XGTACX_site7777]	8.33 ± 0.27
CATATGATATGTTATACACACACGTATATATGAATT [CACACA_site3446]	8.03 ± 0.21
TATCATCTTAATATCGTGCACATTTATAGAACGAAA [GTGCAC_site9992]	11 ± 0.12
AATAAAAATAATATAGTGCATAATATAAGGAAAAAA	11.1 ± 0.49
AAATATAATATATGCACACATACATACAGATATATA [CACACA_site4235]	9.22
AGAGGAAAAATAAAAGGAAAAAAGAAAATAATATTG [CACACA_negctrl_site852]	7.45 ± 0.73
AAAATATAATATAATGCACACATAAACAAAAAAAAA [CACACA_site8161]	10.9 ± 0.74
TATATATGCATATACATACACACATAACACATACGT [CACACA_site3833]	8.24 ± 0.39
TATTATAATAAAATATGTACACACATACACACATAT [XGTACX_site2360]	7.98 ± 0.41
TTTAGATATATGGTAGTGCATAATAAAAATATAGCC [GTGCAC_site9449]	11.1 ± 0.67
ATATCGTGTGCATTAACACACATTTATTTGAATAAA [CACACA_site7162]	10.9 ± 0.5
GAAAATAAAATATTAGTGCATTATTTGATCAATAAT	11.3 ± 0.73
TATATATATATTTTTTGTACATATTATATAATATAC [XGTACX_site5187]	9.025 ± 0.064
AATATAAACCCAAACACACACATATATATATATATA [CACACA_site268]	9.4 ± 0.37
TTCATTCAAATTAACGTGCACATTATTAGTAAAAAC	11.05 ± 0.035
TTTTTTAAATTGGTAGTGCAATATGATTGAACAAAA [GTGCAC_site9715]	10.9 ± 0.79
TTAAACTTGTTTTGGATGCACTATATAATTCATTTT [GTGCAC_site9549]	9.45 ± 0.15
TGTCCAATTTTTTATCGTACATAATATATAAATAAA [XGTACX_site1705]	8.01 ± 0.33
TTTAAATTTTAATATGCACACAAAATGTTATATTAA [CACACA_site8015]	9.06 ± 0.13
TTGAAAAATGAGCACACACACAAATACATACATATT [CACACA_site3231]	7.97 ± 0.36
AATATTGCACCATTTTGTACATAATATATTCAAATA [XGTACX_site475]	11.7 ± 0.74

Sequence	gcPBM binding intensity (ln)
GAAAAGCAGATAAATGTGCACATATATGTTTGTATA	9.71 ± 0.43
ATAAATAAAACAACAGTGCAATAAAATTAGTTGAGG	10.9 ± 0.25
GTAATTTTTTTCTATACACACATATCTATAATATAT [CACACA_site7284]	8.09 ± 0.6
AAAAAAATAAGGTGCACACAAAAAAAAAAAAAAAAA [CACACA_site812]	10.9 ± 0.71
ATGTCTATAATAAGAACACACATATATTTAATTTAA [CACACA_site7394]	7.64 ± 0.44
GTATAGAGAAAAAACTGTACTTTATATAAATATTTA [XGTACX_site3972]	7.53 ± 0.3
TAAGTTATATGTATATGTACTTATATATATATATAT [XGTACX_site5402]	9.16 ± 0.76
AAGTATTTTTTTACATGTACATATATATATATATAT [XGTACX_site5065]	9.4 ± 0.56
CTAAATTATAGATCAGTGCAATTTAATATGAGTCCA	8.91 ± 0.22
TATAGATACACTTTGTGTACATAAAAATTGTATTAA [XGTACX_site7137]	7.66 ± 0.29
TAAATTTATATATAGGTGCGCAATTTGATAATAGTT [GTGCAC_site9783]	9.82 ± 0.19
CGTTGGTATTAAAAGGTGCAATGAAATAATATATTA	10.8 ± 0.63
AGTATTATATTTGTATGTACGTAGTAATATATAAAA [XGTACX_site528]	7.86 ± 0.6
GATAGACACGTGCACACATGCAATACTTTATTCAGT [TGCATGCA_site778]	10.1 ± 0.32
TATTCGTGCAATAGTAGTACACTTATAAATTATTCT [XGTACX_site4899]	10.7 ± 0.61
TATATAAATTAACCAGTGCATTATTTGGAAATTATT	11.1 ± 0.59
GAAAGAAGCATAAATGTACACACATATTTATATATT [CACACA_site8368]	7.74 ± 0.4
TTTATTTATCTTTACGCACACACTTGCATGTACAAA [CACACA_site1118]	9.455 ± 0.021
TTATAAATAAAAAGAGTGCAATTATAAATATATATA	10.1 ± 0.23
TTTTTTTTGTATTAATGTACATATAACTTTTTTTTT [XGTACX_site7903]	7.7 ± 0.49
TTTTACAAAATAAAAATATAGAATACGGTAAATTAT [GTGCAC_negctrl_site40]	7.87 ± 0.73
